Experimental data published in PubChem BioAssay AID1117319 (Southern Research Institute, 2015).
Where “and” joins values, the source holds several entries; their conditions need not be identical. Equal values may be shown once. The campaign covered roughly 260,000 compounds. About 1,500 (0.58%) were called active. Roughly 5% stayed inconclusive and do not appear here.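 The calls were made as follows: active = inhibition above a set limit at one or more doses, reproduced on every date tested; inconclusive = results disagree between test dates, or hit never tested in dose response; inactive = the rest.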 Not all results are given here. Measured potencies and affinities stand elsewhere.

Target: Virion infectivity factor (Human immunodeficiency virus type 1 group M subtype B (isolate BH10)) + Virion infectivity factor (Human immunodeficiency virus type 1 group M subtype B (isolate BRU/LAI)) + Virion infectivity factor (Human immunodeficiency virus type 1 group M subtype B (isolate PCV12)) + Virion infectivity factor (Human immunodeficiency virus type 1 group M subtype B (isolate HXB2)) + DNA dC->dU-editing enzyme APOBEC-3G (Homo sapiens) (UniProt P69720+P69721+P69722+P69723+Q9HC16)
Experiment: inhibitors of Vif binding to APOBEC3G peptide, primary screen, biochemical, TR-FRET, GST-Vif 1-94, biotin-A3G peptide, dose response retest (AID 1117319);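 also: Vif residues 1-94 fused to GST binding biotinylated APOBEC3G peptide 110-148; 0% = full assay without inhibitor and 100% = GST in place of GST-Vif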
Conditions: hits give high values

inhibition, inactive:
CCCCn1c(N)c(N(CC)C(=O)/C=C/c2ccco2)c(=O)[nH]c1=O -7.61%, CCCCN1C(=O)NC(NC(=O)c2ccco2)(C(F)(F)F)C1=O (stereo unspecified) -1.08%, Cn1nnc(NC(=O)/C=C/c2ccco2)n1 11.5%, COC(=O)C(=C/C=C/c1ccco1)C(=O)OC 32.7%, CC1Cc2c([nH]c3ccccc23)C(=O)N1 (stereo unspecified) 0.31%, COc1c2ccoc2c(OC(C)=O)c2oc(C)cc(=O)c12 0.13%, COC(=O)Cn1cnc2c1c(=O)n(C)c(=O)n2C 1.38%, Cc1csc(NC(=O)C2CCCCN2S(=O)(=O)c2ccccc2)n1 (stereo unspecified) 1.7%, COc1cccc(NC(=O)CSc2nc(N)cc(N)n2)c1 3.65%, CC(=O)c1ccc(NC(=O)CSc2ccc(-c3ccco3)nn2)cc1 -1.56%, Cc1ccc(NC(=O)CSc2nnc(-c3ccco3)c(-c3ccco3)n2)cc1 25.5%, COc1cccc(NC(=O)CSc2ccc(-c3ccco3)nn2)c1 3.97%, O=C(CSc1n[nH]c(-c2ccco2)n1)Nc1ccccc1 5.48%, CCc1nnc(SCC(=O)Nc2ccc(C(C)=O)cc2)nc1CC 2.81%, COc1ccc(CCNC(=O)COC(=O)/C=C/c2ccc(OCC#N)c(OC)c2)cc1OC 5.39%, CC(=O)Nc1ccc(NC(=O)Cn2ccc([N+](=O)[O-])n2)cc1 11.7%, COc1cccc(C2CC(c3cccs3)=NN2C(=O)CSC2=NN3CCCC(=O)N=C3S2)c1OC (stereo unspecified) 0.81%, O=C(c1ccco1)N1CCN(Cc2cc(=O)c(OCc3cccc(F)c3)co2)CC1 -1.67%, S=c1nc(-c2ccccc2)oc2c1CCCC2 2.15%, O=[N+]([O-])c1ccc(-c2nc(=S)c3c(o2)CCCC3)cc1 0.66%, Cc1nc2oc3ccccc3c(=O)c2cc1C(=O)O -10.2%, Cc1ccc(C)c(N2CCN(S(=O)(=O)c3ccc4c(c3)CCC(=O)N4)CC2)c1 24.6%, COc1ccc(C(=O)COC(=O)CNC(=O)c2ccc(Cl)cc2Cl)c(OC)c1 3.17%, Cc1cc(C)cc(NC(=O)CSCc2cnn(-c3ccccc3)c2-n2cccc2)c1 -0.62%, CCOc1ccc(NC(=O)CSCc2cnn(-c3ccccc3)c2-n2cccc2)cc1 -1.2%, Cc1cc2ccccc2n1CCNC(=O)C1CCCC1 23.5%, O=C(NCCn1ccc2ccccc21)C1CCCCC1 -2.31%, CC(C)CC(=O)NCc1ccc2[nH]c3c(c2c1)CCCC3 5.99%, O=C(CCN1CCC(c2ccc(Cl)s2)=N1)c1ccc(Cl)s1 -2.16%, CC(=O)NCC(=O)NC(Cc1ccccc1)C(N)=O (stereo unspecified) 18.9%, COc1cc(/C=C(\C#N)C(=O)N2CCOCC2)cc(Br)c1O -3.89%, NC(=O)/C(=C\c1ccco1)NC(=O)c1ccco1 13.1%, CC(=C\C(=O)O)/C(=C/c1ccco1)C(=O)O 29.9%, Cc1ccc2sc(N(CCCN(C)C)C(=O)c3ccc(S(=O)(=O)N4CCOCC4)cc3)nc2c1C 7.87%, CCOc1ccccc1CNc1ccc(O)cc1 -1.14%, COc1cc(CNC(C)(C)CO)cc(Br)c1OCc1ccccc1 14.2%, Fc1cccc(COc2ccccc2CNc2ccccc2)c1 8.86%, C=CCOc1c(CNc2ccc(C(=O)O)cc2)cccc1OCC 5.17%, CCOc1cc(CNc2ccccc2)cc(Br)c1OCc1ccc(F)cc1 -2.02%, CCOc1cccc(CNn2cnnc2)c1OCc1ccccc1Cl 3.09%, O=[N+]([O-])c1ccc(COc2cccc(CNc3ccc(F)cc3)c2)cc1 26.4%, O=C(O)c1ccc(CNCc2cccc(OCc3ccc(F)cc3)c2)cc1 -2.79%, O=C(c1cccn2c(=O)c3ccccc3nc12)N1CCN(Cc2ccc3c(c2)OCO3)CC1 3%, CN(C)CCn1cnc2c(c1=N)C(c1ccccc1)c1ccc3ccccc3c1O2 (stereo unspecified) -7.72%, CC1(C)Cc2ccccc2C(C(=O)c2ccccc2)=N1 -10.3%, CCOC(=O)c1cc2sccc2n1CC(=O)N1CCCc2ccccc21 -4.99%, CCN1CCN(CC(=O)N2N=C(c3cccs3)CC2c2ccc(C)cc2)C(=O)C1=O (stereo unspecified) 1.42%, Cc1csc(NC(=O)COc2ccc3c(C)cc(=O)oc3c2)n1 -13.9%, Cc1cccc(N2CCN(C(=O)CCNS(=O)(=O)c3ccc4c(c3)CCC(=O)N4)CC2)c1C -0.88%, CC(=O)c1ccc(N2CCN(C(=O)c3cc(C)on3)CC2)cc1 11.8%, CC(c1cccs1)N(C)Cc1nc(CCc2ccccc2)no1 (stereo unspecified) 2.69%, CN1C(=O)[C@H]2[C@@H](c3ccc(C(F)(F)F)cc3)N[C@]3(CCCN(CC4CCCCC4)C3=O)[C@H]2C1=O 2.73%, CCN(CC(=O)NC1CCS(=O)(=O)C1)C(=O)C(c1ccccc1)c1ccccc1 (stereo unspecified) 1.78% and 11.2%, CC(=O)N1CCN(S(=O)(=O)c2cccc(C(=O)NNC(=O)COc3c(C)cccc3C)c2)CC1 -12.3%, N#CCN1C(=O)C(=O)N(Cc2cccc(C(F)(F)F)c2)C1=O -1.35%, CC(NC(=O)c1ccccc1[N+](=O)[O-])C1CC2CCC1C2 (stereo unspecified) 1.73%, O=C(Nn1cnc2ccccc2c1=O)c1ccc([N+](=O)[O-])cc1 -7.54%, c1ccc(CNn2nnnc2-c2ccccc2)cc1 1.36%, O=[N+]([O-])c1ccc(COc2cccc(CNc3ccc(Br)cc3)c2)cc1 2.31%, Oc1ccc(NCc2ccc(OCc3ccccc3)cc2)cc1 17.4%, CN(C)S(=O)(=O)c1ccc(N2CCCC2)c(C(=O)Nc2nc3c(ccc4ccccc43)s2)c1 -35.6%
